In PubChem BioAssay AID1789 (The Scripps Research Institute Molecular Screening Center, 2009):
Values joined by “and” are separate entries in the source; they are usually repeats but may differ in a detail not shown here. Identical values can stand only once. The campaign covered roughly 290,000 compounds. About 2,700 (0.93%) were called active.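 How the source made its calls: active means inhibition above the screen-wide mean plus 3 SD, computed separately per campaign (cut at about 16% in these data); inactive means the rest.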 Many of the other results were omitted from the sample, so actives are more common in it than they were.

tested on: Heat shock protein HSP 90 (rabbit reticulocyte lysate; luciferase refolding); experiment: inhibitors of HSP90 chaperone activity – cell lysate, luminescence, primary screen (AID 1789); conditions: 3 h, at 5.6 µM, stronger effect = higher value;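 further: 0% = DMSO wells and 100% = 60 µM geldanamycin wells; inhibitors lower the luminescence because luciferase stays unfolded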

Row | Structure (SMILES) | inhibition
1 | O=C(CCc1nc2ccccc2c(=O)[nH]1)OCC(=O)c1cccc(Cl)c1 | -0.45% (inactive)
2 | O=C(Nc1nc2ccccc2s1)c1ccc2c(c1)OCO2 | 21.8% (active)
3 | C[n+]1cc(-c2ccccc2)oc1-c1ccccc1 | 0.81% (inactive)
4 | CCc1ccc(S(=O)(=O)N/N=C\c2ccc([N+](=O)[O-])o2)cc1 | -5.89% (inactive)
5 | CC(=O)c1ccc(NC(=O)c2cc(-c3cccs3)on2)cc1 | -4.55% (inactive)
6 | Clc1c(OCCCn2ccnc2)ccc2ccccc12 | 1.78% (inactive)
7 | COc1ccc(C(C(=O)NC2CCCC2)N(CCCO)C(=O)Cn2nnc(-c3ccc(C)o3)n2)cc1 (stereo unspecified) | -2.61% (inactive)
8 | O=C(COc1nsnc1N1CCOCC1)Nc1ccccc1Cl | -3.12% (inactive)
9 | CC(C)c1ccc(C(=O)OC2CCOC2=O)cc1 (stereo unspecified) | 3.27% (inactive)
10 | COc1cc2c(cc1OC)C(c1cccc([N+](=O)[O-])c1)=NCC2 | -2.48% (inactive)
11 | O=C(Nc1ccccc1C(=O)O)c1ccc(N2C(=O)C3CC=CCC3C2=O)cc1 (stereo unspecified) | 19.6% (active)
12 | CC(C)C[C@H](NC(=O)N1CC(=O)Nc2ccccc21)C(=O)N[C@H](Cc1ccccc1)C(=O)O | -4.11% (inactive)
13 | CC(C)CNC(=O)/C=C/C(=O)O | 0.58% (inactive) and -0.1% (inactive)
14 | O=C(O)c1cc2c(cc1NC(=O)c1c(F)cccc1Cl)OCCCO2 | 1.02% (inactive)
15 | COc1ccc(OCc2cccc(C(=O)N3CCCC3)c2)cc1 | 12.3% (inactive)
16 | O=C(OCCN=C1NS(=O)(=O)c2ccccc21)c1cccc([N+](=O)[O-])c1 | -0.96% (inactive)
17 | Oc1ccc(N=Nc2nccs2)c(O)c1 | 0.13% (inactive)
18 | c1ccc(NCc2cccc3ccccc23)nc1 | -0.19% (inactive)
19 | CC(C)Sc1ncnc2c1cnn2-c1ccccc1 | -2.09% (inactive)
20 | O=C(Nc1cccc(S(=O)(=O)Nc2ccc(Cl)cc2)c1)c1ccc2c(c1)OCCO2 | -6.31% (inactive)
21 | CCN(C(=O)Cc1c(C(=O)O)n(CC)c2ccccc12)c1ccccc1C | -6.6% (inactive)
22 | COc1ccc(NC(=O)NN2CCN(C)CC2)c(OC)c1 | -1.29% (inactive)
23 | C/C(=N\NC(=O)c1ccccc1F)c1ccccn1 | 21.6% (active)
24 | CCS(=O)(=O)N1CCCC(C(=O)NCc2ccc(C)cc2)C1 (stereo unspecified) | -1.37% (inactive)

Row | Structure (SMILES) | inhibition
25 | CCOc1ccc(OCC(=O)Nc2c3c(nn2C(C)(C)C)CS(=O)(=O)C3)cc1 | 4.2% (inactive)
26 | O=C(CSc1cccc[n+]1[O-])c1ccc(-c2ccccc2)cc1 | -3.2% (inactive)
27 | CC(=O)N1CCN(CC(C)(C)NS(=O)(=O)c2ccc(C)cc2)CC1 | -0.75% (inactive)
28 | CCCCCCC(=O)Nc1nc(C)c(-c2csc(Nc3cccc(OC)c3)n2)s1 | 0.02% (inactive)
29 | Cc1ccc(-c2cn3cc(C)ccc3n2)cc1 | 84.1% (active)
30 | Cc1ccc(NC(=O)C(=O)NCc2ccco2)c(C)c1 | -1.76% (inactive)
31 | COc1cccc(/C=C/c2ccc3ccccc3n2)c1OC(C)=O | 26.1% (active)
32 | Cc1cccc(N(C)C(=O)CN2C(=O)COc3ccc(S(=O)(=O)N4CCCCCC4)cc32)c1 | 2.46% (inactive)
33 | Cc1cc(C)n2nc(SCC(=O)NC(=O)NCc3ccco3)nc2n1 | 0.53% (inactive)
34 | COc1ccc(-c2nc(-c3ccccc3)no2)c(OC)c1 | 44.3% (active)
35 | CCC(=O)Nc1c(S(=O)(=O)c2ccccc2)c2nc3ccccc3nc2n1Cc1ccccc1 | 5.13% (inactive)
36 | O=c1oc2ccccc2cc1-c1cn(-c2ccccc2)c(=S)[nH]1 | 65.7% (active)
37 | O=C(/C=C/c1cccc([N+](=O)[O-])c1)N1CCN(Cc2ccccc2)CC1 | -2.98% (inactive)
38 | c1ccc(-c2ccc3c(c2)NC(C2Nc4cc(-c5ccccc5)ccc4O2)O3)cc1 (stereo unspecified) | 52.5% (active)
39 | COc1cccc(/C=C2\C=C(c3ccc(C)cc3)OC2=O)c1OC(C)=O | -2.84% (inactive)
40 | COc1cccc(OCCOc2cccc(/C=N/n3cnnc3)c2)c1 | 10.3% (inactive)
41 | COC(=O)C1=C(O)/C(=C/c2ccc(OCC(=O)Nc3ccccc3)cc2)N=C1C | 3.09% (inactive)
42 | COc1ccc(C(=O)/C=C/Nc2ccccn2)cc1 | 65.4% (active)
43 | O=C(Nc1ccccc1)c1ccccc1NC(=O)C(F)(F)F | -1.41% (inactive)
44 | Cc1cc(=O)oc2cc(OC(C)C(=O)NCCc3ccc(S(N)(=O)=O)cc3)ccc12 (stereo unspecified) | -1.68% (inactive)
45 | Cc1c(C(=O)N/N=C/c2ccccc2)[nH]c2c([N+](=O)[O-])cccc12 | 3.21% (inactive)
46 | Oc1ccc(-c2onc3ccc(Cl)cc23)cc1 | -0.76% (inactive)
47 | O=C(C1CCN(Cc2ccc(Cl)cc2)CC1)N1CCN(Cc2ccc3c(c2)OCO3)CC1 | 3.57% (inactive)
48 | CCOC(=O)c1c(-c2ccc(C)cc2)csc1/N=C(\C)C1=C(O)c2ccccc2C1=O | -2.27% (inactive)

Row | Structure (SMILES) | inhibition
49 | COc1ccc(N(CC(=O)Nc2cc(OC)cc(OC)c2)S(=O)(=O)c2c(C)n[nH]c2C)cc1 | -1.64% (inactive)
50 | COc1ccc(C(=O)Nc2ccccc2C(=O)N/N=C/c2ccccc2OC)cc1 | 50.3% (active)
51 | CCOC(=O)c1nc(C)n(-c2ccc(Cl)cc2Cl)n1 | 17.8% (active)
52 | CCCS(=O)(=O)N1CCCC(C(=O)NCCN2CCCCC2C)C1 (stereo unspecified) | 20.8% (active)
53 | CC(NCc1cccs1)C(=O)Nc1cc(Cl)cc(Cl)c1 (stereo unspecified) | 3.33% (inactive)
54 | COc1ccc(C=Nc2cccc3ncccc23)cc1 | 7.77% (inactive)
55 | CC(CC(=O)Nc1ccc(F)cc1F)S(=O)(=O)c1ccc2c(c1)NC(=O)CO2 (stereo unspecified) | -2.21% (inactive)
56 | COc1ccc(C2=NN(c3nc4ccccc4s3)C(=O)C2)cc1 | 0.61% (inactive)
57 | Cc1cc(C(=O)CCl)c(C)n1CC1COc2ccccc2O1 (stereo unspecified) | 4.06% (inactive)
58 | Cc1ccccc1OCC(=O)N(Cc1cccc(F)c1)C1CCS(=O)(=O)C1 (stereo unspecified) | -1.03% (inactive)
59 | O=C(c1cccc(Br)c1)N1CCN(C2=NS(=O)(=O)c3ccccc32)CC1 | -0.31% (inactive)
60 | O=S(=O)(Nc1ccccc1Cl)c1cccc2nsnc12 | -0.91% (inactive)
61 | CC(=O)N1CCC(C(=O)OCc2ccc(Cl)cc2)(c2ccccc2)CC1 | -1.35% (inactive)
62 | O=C(Nc1cccc(Cl)c1)C1CCCN(c2cnccn2)C1 (stereo unspecified) | -2.56% (inactive)
63 | COc1ccc(C)cc1NC(=O)CNCc1cccs1 | 9.78% (inactive)
64 | Cc1ccc(-c2cc(N)on2)cc1 | 3.55% (inactive)
65 | CCc1ccc(NC(=O)CCNS(=O)(=O)c2cccs2)cc1 | -2.78% (inactive)
66 | CC(C)Cn1cnc2c1c(=O)n(CC(=O)NN)c(=O)n2Cc1ccccc1 | -0.47% (inactive)
67 | Cc1ccc(-c2csc(NNC(=O)c3ccccc3)n2)cc1 | 0.18% (inactive)
68 | CNC(=O)CN1C(=O)NC(c2ccccc2)(c2ccccc2)C1=O | 3.3% (inactive)
69 | Cc1ccc(S(=O)(=O)c2c(N)n(C)c3nc4ccccc4nc23)cc1 | -1.87% (inactive)
70 | COc1ccc(-n2ncc3c2CC(C)(C)CC3NC(=O)CCc2c(C)nn(C)c2C)cc1 (stereo unspecified) | -4.92% (inactive)
71 | COc1ccc(-n2c(C)cc(C(=O)CN3C(=O)NC4(CCc5ccccc54)C3=O)c2C)cc1 (stereo unspecified) | 2.66% (inactive)
72 | O=C(NC1=NCCS1)[C@H](Cc1ccccc1)N1C(=O)c2ccccc2C1=O | 3.87% (inactive)

Row | Structure (SMILES) | inhibition
73 | COc1ccc(CNC(=O)CCN2C(=O)c3ccccc3C2=O)cc1 | 3.06% (inactive)
74 | O=C(c1ccncc1)c1ccc([N+](=O)[O-])cc1 | 1.75% (inactive)
75 | CSc1ccccc1NC(=O)c1cc(Cl)sc1Cl | 2.29% (inactive)
76 | CCOC(=O)C1CCN(Cc2c(C(=O)N3CCOCC3)nc3c(C)cccn23)CC1 | 13.2% (inactive)
77 | COc1cc(SC)ccc1C(=O)Nc1cc(C)ccn1 | 12.1% (inactive)
78 | CSCCC(C(=O)NC1=NCCS1)N1C(=O)c2ccccc2C1=O (stereo unspecified) | 33.2% (active)
79 | CC(NCC(=O)Nc1cc(Cl)cc(Cl)c1)c1ccccc1 (stereo unspecified) | 10.2% (inactive)
80 | CN(C)c1ccc(-n2cccc2/C=N/n2cnnc2)cc1 | 54.3% (active)
81 | Cc1cc(N=Nc2ccc3ccccc3c2)ccc1O | -3.33% (inactive)
82 | COc1ccc(C)cc1NC(=O)CSc1ccc(Cl)cc1 | 1.35% (inactive)
83 | Oc1ccc2ccccc2c1N=Nc1nccs1 | 16.9% (active)
84 | Cc1ccc(NC(=S)N(CCCN2CCCC2)Cc2cccn2Cc2ccc(Cl)cc2)cc1 | 2.82% (inactive)
85 | Cc1cc(C)cc(NC(=O)NC2CCCCCCC2)c1 | -3.82% (inactive)
86 | CC1(c2ccccc2)CC(C)(C)N(C(=O)c2cc([N+](=O)[O-])cc([N+](=O)[O-])c2)c2ccccc21 (stereo unspecified) | -2.72% (inactive)
87 | C=CCc1cc(S(=O)(=O)c2ccc(O)c(CC=C)c2)ccc1O | -0.52% (inactive)
88 | COc1ccc(-c2cn3ccsc3n2)cc1 | 6.4% (inactive)
89 | O=C(OC1CCOC1=O)c1ccc(-c2nc3ccccc3s2)s1 (stereo unspecified) | 35.8% (active)
90 | CCc1ccc2oc(-c3ccc(N)cc3)nc2c1 | 26.4% (active)
91 | CC(C)CNC(=O)CC(c1ccccc1)c1c(O)ccc2ccccc12 (stereo unspecified) | -0.94% (inactive)
92 | C=CCCC(=O)Nc1nc(C)c(-c2csc(Nc3ccc(Cl)cc3)n2)s1 | 6.06% (inactive)
93 | O=C(CSC(=S)N1CCOCC1)c1cc(Br)cc(Br)c1O | -0.31% (inactive)
94 | CCn1cc(CN2CCC(C(=O)Nc3cccc(-c4cccc(Cl)c4)c3)CC2)cn1 | 7.07% (inactive)
95 | CC(NC(=O)COc1ccccc1)C(=O)NC1=NCCS1 (stereo unspecified) | -0.56% (inactive)
96 | NC1=NN(c2cccc(C(=O)O)c2)C(=O)C1 | 3.9% (inactive)
